Measurements: ChEMBL document CHEMBL1157539, “Thousands of chemical starting points for antimalarial lead identification” (Nature, 2010)
Whole data set: some 13,000 compounds, median “IFI” near 4, cut for the highest 2% near 17. This excerpt belongs to a sample that is enriched for the highest values.

experiment: GSK_TCMDC: Inhibition Frequency Index (IFI). The number of non-kinase HTS assays where a compound showed > 50 % inhibition, expressed as a percentage of the number of such assays in which the compound was tested; assay type: functional

SMILES	IFI [%]
Cc1cccc2nc(-c3ccc(-c4cccc(CNCc5ccccc5)c4)s3)[nH]c12	4.81
Oc1ccc(CCNc2nc(NCCCOc3ccccc3-c3ccncc3)nc(N3CCNCC3)n2)cc1	1.72
COc1cc(NCCCNC(=O)c2ccc(Cl)c(Cl)c2)nc2ccccc12	12.5
CCNC(=O)Nc1ccc(N(C)c2ccnc(NC3CC3)n2)cc1	2.97
Cc1c(CN2CCCCC2)cccc1OCCCNc1nc(NCCc2ccc(O)cc2)nc(N2CCNCC2)n1	7.58
Cc1cccc2nc(-c3ccc(-c4ccc(CN5CCCC(N)C5)cc4)s3)[nH]c12 (centres undefined)	5.56
O=C(/C=C/c1ccc(Cl)c(Cl)c1)NCCCCCCN1CCCN(C(=O)Nc2ccc(C(F)(F)F)cc2)CC1	12.3
COc1ccccc1CCNC(=O)c1cnc(N2CCN(c3ccncc3)CC2)c(Cl)c1	10.4
N#Cc1cc(C(=O)c2cc(Cl)ccc2O)cn(-c2cccc(C(F)(F)F)c2)c1=O	7.44
COc1cccc2c1CCN(CCN1CCC(NC(=O)c3ccc(-c4cccc(Cl)c4Cl)cc3)CC1)C2	7.63
COc1ccccc1CCNc1ncnc2c1[nH]c1ccc(F)cc12	20.5
O=c1[nH]ccc2nc(N[C@@H]3CCNC3)nc(Nc3cccc(S(=O)(=O)N4CCOCC4)c3)c12	18.2
CCCc1ccc(S(=O)(=O)Nc2ccc3c(c2)CCC3)cc1	2.26
N=C1N=C(N)NC2(CCCCC2)N1OCCCOc1cccc2ccccc12	9.16
CCOc1cc2ncnc(Nc3ccc(OCc4c(Cl)cccc4Cl)c(OC)c3)c2cc1OCC	0
Cc1ccc2[nH]c(-c3ccccc3)cc(=NN=Cc3cccnc3)c2c1	1.52
COc1ccc(NS(=O)(=O)c2ccc(C(=O)Nc3ccc(OC(F)(F)F)cc3)cc2)cc1N1CCN(CC2CC2)CC1	8.49
Cc1ccc2c(c1)c(C1CCN(C(=O)c3ccc([N+](=O)[O-])o3)CC1)cn2C	4.35
O=C(Nc1ccc(Cl)c(C(F)(F)F)c1)Nc1ccc(Cl)c(C(F)(F)F)c1	12.7
COc1ccc2nccc([C@@H](O)CN3CCC(NCc4nc5cc(F)cc(F)c5[nH]4)CC3)c2c1	3.65
Oc1ccc(CCCNc2nc(NCc3ccccc3-c3ccccc3)nc(N3CCNCC3)n2)cc1	14.9
O=C(Nc1ccc(Cl)cc1)Nc1ccc2nonc2c1	12.8
O=C(Cc1ccccc1)NC(c1ccco1)c1cc(Cl)c2cccnc2c1O (centres undefined)	8
CS(=O)(=O)NCCCNCc1ccc(-c2ccc(-c3nc4cc(C(F)(F)F)ccc4[nH]3)cc2)cc1	5.94

SMILES	IFI [%]
Cc1nc(-c2cccc(Nc3nccc(NCC(O)c4ccccc4C)n3)c2)cs1 (centres undefined)	13.6
COc1ccccc1NC(=O)Nc1cccc(-c2cccc(-c3nc4cccc(C)c4[nH]3)c2)c1	3.03
O=C(/C=C/c1ccc(Cl)c(Cl)c1)NCCCCCN1CCC(c2c[nH]c3c(-c4ccccc4)cccc23)CC1	8.09
Cc1ccc2[nH]c(-c3cc(-c4ccc(CO)cc4)cnc3N)nc2c1	5.51
CCc1cn(CCc2ccccc2)c2ccc(C(=O)N[C@@H](Cc3ccccc3)[C@H](O)CNC(C)(C)CCCC(C)C)cc12	8.7
COc1ccc(-c2cnc3ccc(NCCCO)nn23)cc1OC	6.77
CCN(CCCN1CCCCC1)c1cc(C)nc(Nc2ccc(C)cc2)n1	2.56
C#CCOc1ccc2ccccc2c1CNCCCCCCNCc1c(OCC#C)ccc2ccccc12	14.1
CCCCC(NCC)c1ccc(OCCOc2ccc(C(CCCC)NCC)cc2)cc1 (centres undefined)	8.82
CCc1c(CCNCCCCCCNC(C)Cc2ccc3c(c2CC)OCO3)ccc(OC)c1OC (centres undefined)	10.7
Cc1cc(N[C@@H](Cc2ccccc2)C(=O)NCc2cccc(F)c2)nc(NCCCOC(C)C)n1	18.2
N=C1N=C(N)NC2(CCCCC2)N1OCCOc1ccc(Cc2ccccc2)cc1	27.6
CCCCC(CCCC)CN1C(=O)C(c2ccccc2)(c2ccccc2)N=C1N	20.9
COc1ccccc1CCCN1C(=O)C(c2ccccc2)(c2ccccc2)N=C1N	22.3
O=C(Nc1ccc(F)c(C(F)(F)F)c1)N[C@H]1CCN(CCCCCNC(=O)C2CC2c2ccc(Cl)c(Cl)c2)C1 (some centres undefined)	15.9
CCCCN(CCCC)/C(=N/c1cccc(Cl)c1Cl)Nc1ccc(C#N)cc1O	7.14
FC(F)(F)COc1c(CNCCCCCCNCc2ccc3ccccc3c2OCC(F)(F)F)ccc2ccccc12	14.9
CCN(CC)CCN(Cc1ccc(-c2ccc(C(F)(F)F)cc2)cc1)C(=O)Cn1c(CCc2cccc(F)c2F)cc(=O)cc1-c1ccccc1	11.3
COc1cc(CN/C(=N/c2ccc(-c3ccccc3)cc2)Nc2ccc(C#N)cc2O)cc(OC)c1	1.46
Fc1ccccc1C=NNc1ccnc2cc(Cl)ccc12	1.48
CC(C)COc1ccc(Cl)cc1Cc1ccc(-c2nc3ccc(Br)cc3[nH]2)o1	19.8
Cc1cc(N[C@@H](Cc2ccccc2)C(=O)NCCc2ccccc2)nc(NCCOc2ccccc2)n1	7.5
CCNC(=O)Nc1cccc(-c2cccc(-c3nc4cccc(C)c4[nH]3)c2)c1	5.05
O=C(c1cccc(Br)c1)N1CCN(c2ccc([N+](=O)[O-])c(NC3CC3)c2)CC1	4.2

SMILES	IFI [%]
N=C(N)Nc1ccc(OCCCCCOc2ccc(NC(=N)N)cc2)cc1	3.13
Cc1ccc2c(=O)cc(CCc3cccc(F)c3F)n(CC(=O)N(Cc3ccc(-c4ccc(C(F)(F)F)cc4)cc3)C3CCN(C)CC3)c2n1	8.51
Cc1cc(C(=O)NC2CCN(CC3(c4ccccc4)CCCCC3)CC2)on1	6.38
Cn1c(=O)c2cc(C(=O)NCCCN3CCCCCC3)sc2c2ccccc21	3.23
CCc1ccc(CN2CCC(CNC(=O)c3cc(-c4cccc(C(F)(F)F)c4)cs3)C2)cc1 (centres undefined)	14
COc1cc(NCCCNCC2c3ccccc3Oc3ccccc32)nc2ccccc12	20.8
COc1cccc2c(NN=Cc3cccc(Cl)c3)ccnc12	3.62
Cc1nc(-c2cccc(Nc3nccc(NCC(O)c4ccccc4C(F)(F)F)n3)c2)cs1 (centres undefined)	22.8
COc1ccc(CNC2Cc3ccccc3C2)cc1-c1ccc(S(=O)(=O)NCc2ccccc2)s1	12.3
O=C(Nc1cccc(C(F)(F)F)c1)Nc1ccc2nonc2c1	22.5
O=C(/C=C/c1ccc(Cl)c(Cl)c1)NCCCCCCN1CCCN(C(=O)Nc2ccc(Cl)c(C(F)(F)F)c2)CC1	11.3
COc1ccc(CNCCc2cccs2)cc1-c1cccc(S(=O)(=O)NCCN2CCCC2)c1	9.8
Cc1cc(N[C@@H](CC(C)C)C(=O)NCc2cccc(F)c2)nc(NCC2CCCCC2)n1	18.6
c1ccc2oc(-c3cc4ccncc4cc3OC3CCNCC3)cc2c1	8.77
Cc1cc(=O)[nH]c(-n2nc(C)cc2NC(=O)CC(c2ccccc2)c2ccccc2)n1	10.4
Cc1[nH]c(C)c(-c2ccc(OCCCc3ccccn3)cc2)c(=O)c1Br	0
COc1ccc(CNc2ncnc3c2[nH]c2ccc(F)cc23)cc1	17.2
CCN(CC)/C(=N/C(=N)NCc1cccc(Cl)c1)NCCCCCCN/C(=N\C(=N)NCc1cccc(Cl)c1)N(CC)CC	13.8
CCCNS(=O)(=O)c1ccc(NC(=O)C(C)Oc2ccc([N+](=O)[O-])cc2)cc1 (centres undefined)	17.5
COc1ccc2c(NN=Cc3ccccc3F)ccnc2c1	3.52
N#Cc1cc(C(=O)c2cc(Br)ccc2O)cn(-c2cc(Cl)cc(Cl)c2)c1=O	20.6
COc1ccc(CC2(c3ccc(F)cc3)N=C(N)N(CCCc3ccccc3)C2=O)cc1 (centres undefined)	16.7
CC(=O)Nc1ccc(Cl)c(Cl)c1	0
CCN(CCCN1CCCCC1)c1cc(C)nc(Nc2ccc(C(C)C)cc2)n1	10.3

SMILES	IFI [%]
COc1c(C2CCN(CCN3CCC(CNC(=O)c4ccc(-c5ccc(C#N)cc5)cc4)CC3)CC2)ccc2c1CCCC2	16.2
FC(F)(F)c1cccc(CCNc2nccc(NCc3ccc(Cl)cc3Cl)n2)c1	25
Oc1c(CN2CCC(Cc3ccccc3)CC2)cc(Cl)c2cccnc12	18.8
Cc1ccc(CNC(=O)[C@H](Cc2ccccc2)Nc2cc(C)nc(NCc3ccccc3C)n2)cc1	4.88
Cc1cc(N[C@@H](Cc2ccccc2)C(=O)NCc2cccc(F)c2)nc(NCCOc2ccccc2)n1	6.98
O=S(=O)(NCCN1CCCC1)c1cccc(-c2ccc(CNCc3ccccc3)cc2)c1	5.88
CCCCCCNC(=N)c1ccc(OCCCCCOc2ccc(C(=N)NCCCCCC)cc2)cc1	12.3
CCCOc1ccc(CCCON2C(N)=NC(N)=NC2(C)C)cc1	6.29
COc1ccc(C(=O)CCC(=O)N(Cc2ccc(-c3ccc(CNCCc4ccccc4)cn3)cc2)C(C)CN(C)C)cc1F (centres undefined)	6.9
N=C(/N=C(/NCCCCCCN/C(=N\C(=N)Nc1ccc(Cl)cc1)N1CCOCC1)N1CCOCC1)Nc1ccc(Cl)cc1	6.72
O=C(NCCOc1ccccc1)[C@H](Cc1ccccc1)Nc1ccnc(NCC2CCCCC2)n1	20
FC(F)(F)COc1ccc(CCNCCCCNCCc2ccc(OCC(F)(F)F)c3ccccc23)c2ccccc12	20.3
Oc1ccc(CCNc2nc(NCc3ccc4cc(Cl)ccc4c3)nc(N3CCNCC3)n2)cc1	17.2
O=C(/C=C/c1ccc(Cl)c(Cl)c1)NC1CCC(CN2CCC(c3nc4cccnc4[nH]3)CC2)CC1 (centres undefined)	4.96
O=C(N[C@@H](Cc1ccccc1)[C@H](O)CNCCC(F)(F)F)c1cccc(CCC2CC2)c1	6.1
O=C(Oc1ccc(Cl)cc1C(=O)Nc1ccc([N+](=O)[O-])cc1Cl)c1ccccc1	22.4
Cn1nccc1C(=O)NCCNCc1ccc(-c2ccc(-c3nc4cc(F)ccc4[nH]3)cc2)cc1	8.91
Cc1cc(=O)[nH]c(-n2nc(C)cc2NC(=O)C(c2ccccc2)c2ccccc2)n1	10.4
CC(=O)Oc1c(Cl)c(C)nc(C)c1-c1ccc(Oc2ccc(OC(F)(F)F)cc2)cc1	6.35
Cc1ccccc1CCNC(=O)c1ccc(N2CCN(c3ccncc3)CC2)nc1	2.08
Cc1cc(N)c2cc(NC(=O)c3ccc4ccccc4c3)ccc2n1	6.08
c1cc(-c2ccc(CNC3CCOCC3)cc2)cc(-c2nc3ccccc3[nH]2)c1	0.97
